# Screening results deposited in PubChem by National Center for Advancing Translational Sciences (NCATS).
# Tau fluor counter: Counterscreen qHTS for Inhibitors of Tau Fibril Formation, Fluorescence Polarization. 280,000 compounds, 0.93% hits. Potency, µM (top dose mostly 57.7 µM), without a hit: top-dose activity change, negative = decrease. tau K18 P301L Alexa594 fluorescence, heparin fibrillization; note: nearly all actives have a fitted effect of over 55% in size
#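 Human K18 P301L tau (15 uM unlabeled plus 0.24 uM Alexa 594-labeled, final) in 100 mM sodium acetate pH 7 was mixed with compound and 20 uM heparin and incubated 6 hr at 37 C.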
# TR SRC2 fluor cs: Total Fluorescence Counterscreen for Inhibitors of the Interaction of Thyroid Hormone Receptor and Steroid Receptor Coregulator 2; Potency, µM (doses to about 106 µM), for inactives: at the top dose fluorescence change, negative = quenching; AID 1479, 2009; 280,000 compounds, 0.29% hits; TRb/SRC2 Texas Red total fluorescence interference; active = well fitted curve in either direction with a large enough effect; inconclusive = small, poorly fitted or top-dose-only effect
#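 Human TRb ligand-binding domain at 0.6 uM with 20 nM Texas Red SRC2 peptide in Tris buffer containing 1 uM T3 and 5% DMSO, incubated with compound 5 h at ambient temperature. Total fluorescence (555/632 nm) calculated as parallel + 2 × perpendicular.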
# TRb-SRC2 inh: qHTS for Inhibitors of the Interaction of Thyroid Hormone Receptor and Steroid Receptor Coregulator 2 | Thyroid hormone receptor beta (Homo sapiens), P10828 | TRbeta-SRC2 peptide binding, fluorescence polarization; receptor liganded with 1 µM T3 | Potency, µM (doses to about 106 µM), inactives show top-dose activity change, negative = inhibition, usual class: inhibitors | 280,000 compounds, 0.065% hits | AID 1469, 2008;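 note: plate controls were bound peptide for no effect and peptide without receptor for full effect; nearly all actives have a fitted effect of over 50% in size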
# Target sequence (P10828 whole entry, looked up): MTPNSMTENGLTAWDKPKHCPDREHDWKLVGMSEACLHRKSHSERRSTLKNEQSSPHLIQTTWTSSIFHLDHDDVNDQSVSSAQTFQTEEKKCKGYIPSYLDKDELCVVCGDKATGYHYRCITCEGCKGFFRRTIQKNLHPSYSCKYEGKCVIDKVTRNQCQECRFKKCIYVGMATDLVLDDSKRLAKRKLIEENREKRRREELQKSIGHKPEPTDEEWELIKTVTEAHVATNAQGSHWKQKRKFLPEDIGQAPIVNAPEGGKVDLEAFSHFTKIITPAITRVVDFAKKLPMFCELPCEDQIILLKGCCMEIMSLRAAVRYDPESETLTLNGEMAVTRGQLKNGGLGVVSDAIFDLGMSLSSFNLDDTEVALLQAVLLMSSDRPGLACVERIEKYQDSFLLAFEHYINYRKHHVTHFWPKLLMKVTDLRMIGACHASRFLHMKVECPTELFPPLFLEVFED
#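 Read-out is fluorescence polarization (555 nm excitation, 632 nm emission) of a Texas Red SRC2 coactivator peptide; loss of signal reflects blocked binding to human TRb ligand-binding domain in the presence of 1 uM T3.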
# Tau fibril FP: qHTS for Inhibitors of Tau Fibril Formation, Fluorescence Polarization; Microtubule-associated protein tau (Homo sapiens), P10636; K18 P301L tau heparin fibrillization, Alexa594 FP, 6 h; Potency, µM (titrated, usually from 57.7 µM), without a hit: at the highest dose activity, negative = inhibition, most hits filed as inhibitors; 280,000 compounds, 0.39% hits; AID 1468, 2008; note: nearly all actives have a fitted effect of over 55% in size
# Target sequence (P10636 561-689 P618L limits assumed): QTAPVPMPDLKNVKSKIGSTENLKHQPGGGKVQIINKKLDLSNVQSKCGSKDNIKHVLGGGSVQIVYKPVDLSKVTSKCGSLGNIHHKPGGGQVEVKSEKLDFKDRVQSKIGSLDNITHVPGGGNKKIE
#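 Read-out: fluorescence polarization of Alexa 594-labeled tau (0.24 uM), 555 nm excitation, 632 nm emission. Mixtures held 15 uM unlabeled K18 P301L, compound and 20 uM heparin, pH 7 acetate buffer, incubated 6 hr at 37 C.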
# Tau fibril ThT: qHTS for Inhibitors of Tau Fibril Formation, Thioflavin T Binding. Potency, µM (top dose mostly 57.4 µM), for inactives: top-dose activity, negative = inhibition, actives largely listed as inhibitors. AID 1460, 2008. 270,000 compounds, 2.1% hits. recombinant tau K18 P301L (four-repeat tau fragment), heparin-induced fibrillization, ThT fluorescence; note: nearly all actives have a fitted effect of over 55% in size
#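 Tau K18 P301L fragment (15 uM unlabeled plus 0.24 uM Alexa 594-labeled) in 100 mM sodium acetate pH 7 with compound, fibrillization induced by 20 uM heparin for 6 hr at 37 C. Thioflavin T (30 uM) added, fluorescence read after 1 hr (ex 450, em 510 nm).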
# Numbers without * were called inactive; ? = inconclusive; . = no result shown; [ ] = another dose, or the depositor's remark. Only some compounds are listed: those with a hit (about 3.1% of all), similar ones and a draw of the others. Unless noted, calls come from the whole dose curve; as a rule, active = well fitted curve in the direction sought with a large enough effect; inconclusive = small, poorly fitted or top-dose-only effect, or another doubt; inactive = no such curve, though single readings can be large; an effect the other way counts as inactive or inconclusive. Unless noted, % is set by controls: 0 for no effect and ±100 for the full control effect; potency is the fitted concentration of half-maximal effect.
SMILES,Tau fluor counter,TR SRC2 fluor cs,TRb-SRC2 inh,Tau fibril FP,Tau fibril ThT
Nc1cccc2c1C(=O)N(C(=O)/C=C/c1cccc(F)c1)C2=O,-16%,-2%,3%,?,14µM*
Cc1ccc(N=Nc2c(N)nn3c(C)cc(C)nc23)cc1,-14%,-8%,-8%,0%,?
CNC(=O)COC(=O)c1cc(-c2ccco2)nc2ccccc12,-25%,-11%,-1%,-3%,?
O=C(CC1Nc2ccccc2NC1=O)Nc1cc(Cl)cc(Cl)c1 (stereo unspecified),14µM*[quencher],-4%,1%,8%,?
O=C(O)CN1C(=O)/C(=C/C=C/c2ccccc2)SC1=S,-7%,-2%,1%,-6%,11µM*
CCOC(=O)c1nn(-c2ccccc2C)c(=O)c2c(N)scc12,-26%,-1%,-3%,18µM*,16µM*
CCCCC/C=C\CC(O)/C=C/c1cccc(CC(O)CCCCO)n1 (stereo unspecified),-9%,1%,-10%,-10%,-5%
COc1cc(C(=O)O/N=C2/C=C(C)C(=O)C=C2C)cc(OC)c1OC,-5%,-24%,3%,-2%,?
COc1ccc(-n2c(=O)c3c(c4cc(OC)ccc4n3C)n(Cc3ccc(F)cc3Cl)c2=O)cc1,4%,-1%,-2%,-3%,4%
Cc1cccc(NC(=S)NC2CC3CCCC(C2)N3Cc2ccccc2)c1C (stereo unspecified),-7%,-2%,4%,-6%,-7%
CC(=O)Nc1sc(N/N=C\c2ccccc2F)nc1-c1cccs1,?,-6%,-5%,-2%,8.9µM*
CC(C)OC(=O)c1sc2nc(-c3ccccc3)ccc2c1N,?,-1%,-16%,1%,-10%
COc1cc(/C=N/NC(=O)c2sc(N)c(C#N)c2C)cc(Br)c1O,?,?,12%,14%,4.5µM*
O=C(NCc1ccco1)C1CCN(C(=O)N2CCOc3ccccc32)CC1,5µM*[quencher],3%,-6%,11%,?
Nc1[nH]n2c(=O)c3c(nc2c1N=Nc1ccccc1)CCCC3,?,-3%,6%,1%,4.5µM*
Cc1nn(-c2ccccc2)c(N)c1N=O,0%,-5%,0%,1%,-3%
COc1cc(/C=C2\SC(=N)N(c3ccc4c(c3)OCO4)C2=O)cc(OC)c1O,?,-2%,-4%,-9%,3.2µM*
COc1cccc2nc3cc(C)c(C)cc3nc12,-27%,-9%,3%,?,22µM*
CCc1ccc(C(=O)/C=C/Nc2ccc(S(=O)(=O)Nc3cnc4ccccc4n3)cc2)cc1,1%,-3%,4%,0%,?
Cc1ccc(NC(=O)Cn2cc(S(=O)(=O)N3CCCC3)c(S(=O)(=O)N3CCCC3)c2)c(C)c1,-5%,-2%,3%,-6%,9%
O=C(NNc1c2ccccc2nc2ccccc12)c1ccc(O)cc1O,13µM*[quencher],-29%,8%,8%,2.2µM*
CCOc1ccc2[nH]c(=O)c(C(c3nnnn3Cc3ccco3)N3CCN(C)CC3)cc2c1 (stereo unspecified),-19%,-8%,?,?,14µM*
CC(C)c1ccc2[nH]c(O)c(N=NC(=S)NCCc3ccccc3)c2c1,?,1%,-1%,-15%,?
CCc1ccc(OC(=O)CSc2nnc(-c3ccc(OC)c(OC)c3)o2)cc1,5%,-2%,-1%,-2%,1%
O=C1Nc2ccc(F)cc2C12Nc1ccccc1-c1nnc(SCc3ccccc3)nc1O2 (stereo unspecified),?,-4%,-3%,?,?
SMILES,Tau fluor counter,TR SRC2 fluor cs,TRb-SRC2 inh,Tau fibril FP,Tau fibril ThT
CCOc1ccc(/C=C(\C#N)c2nc(-c3cc4ccccc4oc3=O)cs2)c(OCC)c1,-4%,?,-6%,2%,-6%
COC(=O)c1c(NC(=O)CCCOc2cccc(C)c2)sc2c1CCC2,-18%,6%,4%,-9%,?
CCOc1ccc(CCNC(=O)c2sc3nc4n(c(=O)c3c2C)CCCC4)cc1,-7%,-16%,1%,-7%,-12%
Cc1cc(=O)[nH]c2c(N=Nc3ccc(O)cc3)c(N)nn12,-26%,-20%[53 µM],8%[53 µM],10%,8.9µM*
Nc1c(C(=O)Nc2ccccc2)sc2nc3c(cc12)CN(Cc1ccccc1)CC3,-17%,-12%,5%,6%,?
CCOC(=O)c1cc2c(ccn2C)n1CC(=O)N(C)C,-1%,-6%,-3%,2%,0%
CCC(=O)Nc1ccc(S(=O)(=O)N2CCOCC2)cc1,-6%,-1%,-16%,2%,-9%
CCOC(=O)c1ccc(-c2ccc(/C=C(\C#N)c3nc4ccc(C)cc4[nH]3)o2)cc1,-18%,-5%,3%,-1%,-5%
CCOC(=O)C1=NOC2C3CC(C12)C1C(=O)N(CCc2ccc(OC)c(OC)c2)C(=O)C31 (stereo unspecified),10%,-1%,-6%,14%,.
Cc1ccc(C)c(Cn2c(=O)n(Cc3ccccc3)c(=O)c3sc4ccccc4c32)c1,-8%,1%,-1%,-3%,3%
CCC(=O)OCCNc1cc(Sc2nccn2C)c2nonc2c1[N+](=O)[O-],?,0%,-8%,-10%,4.5µM*
CCOC(=O)C(NC(C)=O)(N1CCc2ccccc2C1)C(F)(F)F (stereo unspecified),-15%,0%,0%,?,25µM*
Cc1ccc(NC(=O)/C=C/c2ccccc2)c(Br)c1,-16%,6%,-2%,?,-11%
O=C(Oc1ccc(Br)cc1C(=S)N1CCCCC1)c1cc([N+](=O)[O-])cc([N+](=O)[O-])c1,22µM*[quencher],-3%,-13%,-1%,?
CSc1nncc(/C(C)=N\Nc2ccccc2)n1,-8%,1%,-1%,-3%,2.8µM*
O=C(NNc1ccc(O)cc1)c1ccc(Br)cc1,?,1%,-4%,?,16µM*
CCc1ccc(S(=O)(=O)c2c(C(=O)c3ccc(C)c(C)c3)cnc3ccccc23)cc1,-14%,0%,0%,-13%,-12%
O=C(Nc1nnc(S(=O)(=O)N2CCCCC2)s1)c1ccccc1Br,-9%,-20%,-6%,3%,?
CC1=C(c2ccc(C)c(C)c2)S(=O)(=O)N=C1N1CCC(C(=O)NCc2ccc(C)o2)CC1,5%,-18%,7%,-2%,-14%
Cc1nn(CCCC(=O)Nc2cc(Oc3ccccc3)cc([N+](=O)[O-])c2)c(C)c1[N+](=O)[O-],10µM*[quencher],0%,2%,7%,-3%
Cc1ccc(C)c(CN2C(=O)c3ccccc3S(=O)(=O)c3ccc(C(=O)N4CCOCC4)cc32)c1,-25%,2.8µM*[quencher],-30%,2%,-12%
